# Laboratory results reported in PMC5540273 (PLoS ONE, 2017).
# Where two headings read alike, the source gives them in different places.
# Experiments:
# Conditions in all cases: n = 1
# [1] = test system: T1, MEK2
# T1 construct: gene MAP2K2
# [2] = test system: T2, MEK3
# T2 construct: gene MAP2K3
# [3] = test system: T3, MEK4
# T3 construct: gene MAP2K4
# [4] = test system: T4, MEK5
# T4 construct: gene MAP2K5
# [5] = test system: T5, MEK6
# T5 construct: gene MAP2K6
# [6] = test system: MELK
# [7] = test system: MERTK
# [8] = test system: MET
# [9] = test system: T6, MINK
# T6 construct: gene MINK1
# [10] = test system: MKK7
# [11] = test system: MKNK1
# [12] = test system: MKNK2
# [13] = test system: T7, MLCK
# T7 construct: gene MYLK3
# [14] = test system: T8, MLK1
# T8 construct: gene MAP3K9
# [15] = test system: MLK2
# [16] = test system: MLK3
# [17] = test system: MRCKA
# [18] = test system: T9, MRCKB
# T9 construct: gene CDC42BPB
# [19] = test system: MST1R
# [20] = test system: T10, MST1
# T10 construct: gene STK4
# [21] = concentration: 1 μM, replicates: in singlicate
# 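Further: KINOMEscan kinase panel screen.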
smiles,measurement,setting,value
COc1ccccc1CNC(=O)c1cc(C(=O)c2ccccc2C)c[nH]1 [GSK364507],%Inh,[1]; [21],0%
same,%Inh,[2]; [21],0%
same,%Inh,[3]; [21],41%
same,%Inh,[4]; [21],36%
same,%Inh,[5]; [21],0%
same,%Inh,[6]; [21],0%
same,%Inh,[7]; [21],0%
same,%Inh,[8]; [21],0%
same,%Inh,[9]; [21],0%
same,%Inh,[10]; [21],0%
same,%Inh,[11]; [21],5%
same,%Inh,[12]; [21],2%
same,%Inh,[13]; [21],9%
same,%Inh,[14]; [21],0%
same,%Inh,[15]; [21],0%
same,%Inh,[16]; [21],0%
same,%Inh,[17]; [21],40%
same,%Inh,[18]; [21],0%
same,%Inh,[19]; [21],36%
same,%Inh,[20]; [21],0%
Cc1ccc(-c2cc(-c3c[nH]nc3-c3ccccn3)ccn2)cc1 [GW684088],%Inh,[1]; [21],0%
same,%Inh,[2]; [21],0%
same,%Inh,[3]; [21],9%
same,%Inh,[4]; [21],17%
same,%Inh,[5]; [21],19%
same,%Inh,[6]; [21],25%
same,%Inh,[7]; [21],13%
same,%Inh,[8]; [21],0%
same,%Inh,[9]; [21],87%
same,%Inh,[10]; [21],14%
same,%Inh,[11]; [21],0%
same,%Inh,[12]; [21],1%
same,%Inh,[13]; [21],0%
same,%Inh,[14]; [21],0%
same,%Inh,[15]; [21],0%
same,%Inh,[16]; [21],15%
same,%Inh,[17]; [21],2%
same,%Inh,[18]; [21],0%
same,%Inh,[19]; [21],13%
same,%Inh,[20]; [21],0%
COC(=O)c1c(-c2ccccc2)c2cc(OC)ccc2c(=O)n1Cc1ccccc1,%Inh,[1]; [21],0%
same,%Inh,[2]; [21],0%
same,%Inh,[3]; [21],18%
same,%Inh,[4]; [21],10%
same,%Inh,[5]; [21],21%
same,%Inh,[6]; [21],0%
same,%Inh,[7]; [21],3%
same,%Inh,[8]; [21],0%
same,%Inh,[9]; [21],0%
same,%Inh,[10]; [21],7%
same,%Inh,[11]; [21],5%
same,%Inh,[12]; [21],0%
same,%Inh,[13]; [21],3%
same,%Inh,[14]; [21],0%
same,%Inh,[15]; [21],9%
same,%Inh,[16]; [21],0%
same,%Inh,[17]; [21],0%
same,%Inh,[18]; [21],0%
same,%Inh,[19]; [21],38%
same,%Inh,[20]; [21],15%
Cn1ccc2ncnc(Oc3cccc(C(=O)Nc4ccccc4)c3)c21,%Inh,[1]; [21],23%
same,%Inh,[2]; [21],19%
same,%Inh,[3]; [21],30%
same,%Inh,[4]; [21],14%
same,%Inh,[5]; [21],0%
same,%Inh,[6]; [21],9%
same,%Inh,[7]; [21],0%
same,%Inh,[8]; [21],8%
same,%Inh,[9]; [21],12%
same,%Inh,[10]; [21],21%
same,%Inh,[11]; [21],12%
same,%Inh,[12]; [21],11%
same,%Inh,[13]; [21],13%
same,%Inh,[14]; [21],0%
same,%Inh,[15]; [21],6%
same,%Inh,[16]; [21],12%
same,%Inh,[17]; [21],1%
same,%Inh,[18]; [21],15%
same,%Inh,[19]; [21],11%
same,%Inh,[20]; [21],0%
CCn1c(-c2ccccn2)nc2cnccc21 [SB-736398],%Inh,[1]; [21],0%
same,%Inh,[2]; [21],0%
same,%Inh,[3]; [21],19%
same,%Inh,[4]; [21],12%
same,%Inh,[5]; [21],100%
same,%Inh,[6]; [21],22%
same,%Inh,[7]; [21],0%
same,%Inh,[8]; [21],15%
same,%Inh,[9]; [21],0%
same,%Inh,[10]; [21],0%
same,%Inh,[11]; [21],26%
same,%Inh,[12]; [21],24%
same,%Inh,[13]; [21],0%
same,%Inh,[14]; [21],12%
same,%Inh,[15]; [21],0%
same,%Inh,[16]; [21],7%
same,%Inh,[17]; [21],14%
same,%Inh,[18]; [21],0%
same,%Inh,[19]; [21],47%
same,%Inh,[20]; [21],29%
Cc1cccc(-c2nc(Nc3ccc4[nH]ncc4c3)c3ccccc3n2)n1 [GW857175],%Inh,[1]; [21],24%
same,%Inh,[2]; [21],19%
same,%Inh,[3]; [21],51%
same,%Inh,[4]; [21],40%
same,%Inh,[5]; [21],0%
same,%Inh,[6]; [21],25%
same,%Inh,[7]; [21],11%
same,%Inh,[8]; [21],2%
same,%Inh,[9]; [21],19%
same,%Inh,[10]; [21],12%
same,%Inh,[11]; [21],0%
same,%Inh,[12]; [21],0%
same,%Inh,[13]; [21],0%
same,%Inh,[14]; [21],2%
same,%Inh,[15]; [21],22%
same,%Inh,[16]; [21],7%
same,%Inh,[17]; [21],0%
same,%Inh,[18]; [21],72%
same,%Inh,[19]; [21],0%
same,%Inh,[20]; [21],0%
Cc1c(Cn2ccn3c(=O)cc(N4CCOCC4)nc23)cccc1C(F)(F)F [GSK2289044],%Inh,[1]; [21],0%
same,%Inh,[2]; [21],17%
same,%Inh,[3]; [21],9%
same,%Inh,[4]; [21],0%
same,%Inh,[5]; [21],0%
same,%Inh,[6]; [21],21%
same,%Inh,[7]; [21],15%
same,%Inh,[8]; [21],0%
same,%Inh,[9]; [21],1%
same,%Inh,[10]; [21],16%
same,%Inh,[11]; [21],0%
same,%Inh,[12]; [21],0%
same,%Inh,[13]; [21],7%
same,%Inh,[14]; [21],0%
same,%Inh,[15]; [21],0%
same,%Inh,[16]; [21],3%
same,%Inh,[17]; [21],0%
same,%Inh,[18]; [21],0%
same,%Inh,[19]; [21],27%
same,%Inh,[20]; [21],1%
O=C(Nc1ccc2c(c1)OCO2)NC1CCN(c2ccnc(Nc3ccc(F)cc3)n2)C1 (centres unmarked) [GSK1379724],%Inh,[1]; [21],0%
same,%Inh,[2]; [21],0%
same,%Inh,[3]; [21],28%
same,%Inh,[4]; [21],17%
same,%Inh,[5]; [21],0%
same,%Inh,[6]; [21],0%
same,%Inh,[7]; [21],0%
same,%Inh,[8]; [21],0%
same,%Inh,[9]; [21],0%
same,%Inh,[10]; [21],0%
same,%Inh,[11]; [21],0%
same,%Inh,[12]; [21],3%
same,%Inh,[13]; [21],0%
same,%Inh,[14]; [21],0%
same,%Inh,[15]; [21],0%
same,%Inh,[16]; [21],2%
same,%Inh,[17]; [21],2%
same,%Inh,[18]; [21],16%
same,%Inh,[19]; [21],35%
same,%Inh,[20]; [21],0%
Nc1ncnc2[nH]c(-c3ccccc3)nc12 [AH5015],%Inh,[1]; [21],0%
same,%Inh,[2]; [21],1%
same,%Inh,[3]; [21],13%
same,%Inh,[4]; [21],50%
same,%Inh,[5]; [21],0%
same,%Inh,[6]; [21],0%
same,%Inh,[7]; [21],0%
same,%Inh,[8]; [21],0%
same,%Inh,[9]; [21],4%
same,%Inh,[10]; [21],0%
same,%Inh,[11]; [21],0%
same,%Inh,[12]; [21],39%
same,%Inh,[13]; [21],0%
same,%Inh,[14]; [21],11%
same,%Inh,[15]; [21],5%
same,%Inh,[16]; [21],4%
same,%Inh,[17]; [21],0%
same,%Inh,[18]; [21],0%
same,%Inh,[19]; [21],3%
same,%Inh,[20]; [21],100%
Cc1ccc(NC(=O)Nc2cccc(C(F)(F)F)c2)cc1 [GSK955403],%Inh,[1]; 1 µM,3%
same,%Inh,[2]; 1 µM,15%
same,%Inh,[3]; 1 µM,0%
same,%Inh,[4]; 1 µM,0%
same,%Inh,[5]; 1 µM,26%
same,%Inh,[6]; 1 µM,15%
same,%Inh,[7]; 1 µM,29%
same,%Inh,[8]; 1 µM,0%
same,%Inh,[9]; 1 µM,0%
same,%Inh,[10]; 1 µM,0%
same,%Inh,[11]; 1 µM,0%
same,%Inh,[12]; 1 µM,30%
same,%Inh,[13]; 1 µM,0%
same,%Inh,[14]; 1 µM,0%
same,%Inh,[15]; 1 µM,13%
same,%Inh,[16]; 1 µM,6%
same,%Inh,[17]; 1 µM,0%
same,%Inh,[18]; 1 µM,0%
same,%Inh,[19]; 1 µM,0%
same,%Inh,[20]; 1 µM,0%
